KDM5B inh: Primary screen for KDM5B Histone Demethylases FDH-coupled qHTS; KDM5B demethylase, FDH-coupled NADH fluorescence (FDH is formaldehyde dehydrogenase); Potency, µM (highest dose often 57.7 µM), actives largely listed as inhibitors; 2.6% of 220,000 active; AID 1347165, 2019; active means well fitted inhibition curve with a large enough effect; inconclusive means small, poorly fitted or top-dose-only effect; inactive means no such curve, though single readings can be large or run the other way; further: potency means the concentration at half of the fitted maximal effect; 0% is about no effect; nearly all actives have a fitted effect of over 70% in size
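Inhibition is measured as reduced NADH fluorescence generation from FDH coupling to formaldehyde release. Truncated KDM5BΔAP at 200 nM final acts on H3K4me3 peptide (12.5 µM in substrate mix) in pH 7.5 HEPES buffer with Tween-20, 30 min, room temperature.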
IP6K1 inh: Primary qHTS assay for small molecule inhibitors of Inositol hexaphosphate kinase 1 (IP6K1); Inositol hexakisphosphate kinase 1 (Homo sapiens), Q92551; AID 1645851, 2021; IP6K1 kinase, ADP-Glo luminescence, 2 h; hits give low values; 0.81% of 140,000 active; activity change, % (series mostly up to about 58 µM); in the data active means activity change below about -25%; further: on the % scale 0 is the no-effect control and ±100 the full control effect
Target sequence (Q92551 whole entry, looked up): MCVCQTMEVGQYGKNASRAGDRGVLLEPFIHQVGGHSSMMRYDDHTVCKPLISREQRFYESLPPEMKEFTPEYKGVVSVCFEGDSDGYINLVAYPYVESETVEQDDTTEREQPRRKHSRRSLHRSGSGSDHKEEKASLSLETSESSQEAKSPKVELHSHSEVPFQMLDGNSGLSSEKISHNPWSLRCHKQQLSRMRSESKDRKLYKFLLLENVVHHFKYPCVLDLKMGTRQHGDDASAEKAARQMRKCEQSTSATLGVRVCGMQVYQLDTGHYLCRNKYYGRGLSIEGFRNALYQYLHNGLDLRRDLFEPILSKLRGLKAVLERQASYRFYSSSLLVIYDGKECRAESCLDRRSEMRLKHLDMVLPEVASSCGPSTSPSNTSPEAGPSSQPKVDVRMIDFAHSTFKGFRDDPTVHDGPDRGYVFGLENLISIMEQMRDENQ
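ADP-Glo luminescence measures ADP made by human IP6K1 during a 2 h RT reaction with ATP/IP6 (mix at 1.3 mM/130 uM); top library doses 57.5 and 19.1 uM final.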
* hit, by the source's call; i = inactive; ? = inconclusive; . = no result given. Most compounds without a hit are left out; they make up all but 2.7% or so of the library.

SMILES | KDM5B inh | IP6K1 inh
FC(F)(F)c1ccc(CCNC(=S)NC2CC3CCC2C3)cc1 (stereo not given) | i | .
COc1ccc(NC(=O)c2cnc3c(c2)N(C(=O)CCc2ccccc2)CCC3)cn1 | i | 12
COc1cc(Nc2ncnc3scc(-c4ccc(Cl)cc4)c23)cc(OC)c1 | i | .
CCCc1noc(-c2cccn3c(CNC(=O)c4cc(F)ccc4Cl)nnc23)n1 | 25µM* | -3
FC(F)(F)c1cc(Cl)c2nc(C34CC5CC(CC(C5)C3)C4)cn2c1 | i | .
COc1ccc(CN2CCn3c(nnc3C3CCNCC3)C2)cc1 | i | 3
CCOc1ccccc1NC(=O)CCc1ccc(-c2ccccc2)o1 | i | .
COCCN1Cc2ccc(NCC(C)C)nc2C(C)(C(=O)Nc2ccncc2)C1 (stereo not given) | 28µM* | -5
c1ccc(Oc2nccn3c(-c4ccc(CNCc5ccn[nH]5)cc4)cnc23)cc1 | ? | -7
CN(Cc1cccnc1)c1ccc(-c2nc(COc3ccccc3)no2)cn1 | 35µM* | 15
CC(=O)N1C[C@@H]2CCCN3CCC[C@@H]([C@H]23)[C@H]1CCCC(=O)NCCC(C)C | ? | 3
Cc1nnn2c(C(=O)Nc3ccc(Cl)nc3)cccc12 | ? | 9
COc1ccc(-c2ccc3nnc(CNC(=O)c4ccc(OC)cc4C)n3n2)cc1 | 28µM* | 13
CNC(=O)c1cc(C2CC2)nc2onc(C3CCCN3C(=O)c3cccc(Cl)c3)c12 (stereo not given) | . | 10
O=C(Cc1cccc(C(F)(F)F)c1)N1CCN(c2nnc3ccc(Cl)cn23)CC1 | 25µM* | 4
CC(=O)N1CCN(C(=O)c2nc(N)nc3c2CCCC3)CC(O)C1 (stereo not given) | 25µM* | 5
CC(=O)c1c(C)nn(C(C)CC(=O)N2CCc3c(nc(N)[nH]c3=O)C2)c1C (stereo not given) | i | 2
c1ccc(-c2nnc3n2CCN(Cc2cn(-c4ccccc4)nn2)CC3)cc1 | i | 1
CCN(CC)CCCC(C)NCc1cc(Br)cs1 (stereo not given) | i | .
CCc1cccc(C)c1NC(=O)c1cnc2ccccc2n1 | i | .
O=C(N[C@@H]1CN(c2ncccn2)C[C@H]1CO)c1c(F)cccc1F | ? | 2
Cn1ncc2c(C(=O)NCc3ccc(F)cc3)cc(-c3ccc(C(F)(F)F)cc3)nc21 | . | -7
COc1cccc(CN[C@H]2[C@H](O)[C@H](O)C[C@@H]2c2ccc(N3CCOCC3)nc2)c1 | 35µM* | 0
OC[C@@H]1CN(c2ccc(-c3nc(-c4cccc(C(F)(F)F)c4)no3)cn2)C[C@H]1CO | 28µM* | 0
CN(C)CCOCC1(C)COc2ccc(C(=O)NCc3cccc(F)c3)cc2N1 (stereo not given) | 40µM* | -9
SMILES | KDM5B inh | IP6K1 inh
O=C(NCc1ccc(F)cc1)c1nc(-c2cccc(C(F)(F)F)c2)c2ccccn12 | i | 15
Cc1ccc(C(=O)N2CCC(CCC(=O)N3CCN(c4ccccn4)CC3)CC2)cc1 | 28µM* | 22
Cc1cc(C)c2oc(C(=O)Nc3ccc(S(=O)(=O)N(C)Cc4ccccc4)cc3)cc(=O)c2c1 | i | .
COc1ccc(CC(=O)NC2CCN(c3nc4ncccc4o3)CC2)cc1 | 32µM* | -7
CN(C)CCOCC1(C)COc2ccc(C(=O)Nc3cccc(N(C)C)c3)cc2N1 (stereo not given) | ? | -5
Cn1nccc1C(=O)N[C@@H]1CN(c2ncccn2)C[C@H]1CO | ? | 4
OC1(CN2CCCCC2)CCN(Cc2ccc(C(F)(F)F)cc2F)C1 (stereo not given) | i | 1
O=c1c2nc(N3CCC(c4ccccc4)CC3)ccc2ncn1-c1cccnc1 | 35µM* | 9
COc1ccc(-c2nc(CSCC(=O)N3CCN(c4cc(Cl)ccc4C)CC3)c(C)o2)cc1 | ? | 6
Clc1ccc(Cn2ccnc2-c2cc3n(n2)CCCNC3)cc1Cl | ? | 2
COc1cc(F)ccc1-c1ccc2c(n1)c(=O)ncn2Cc1ccccc1 | 35µM* | -6
Cn1nc(C2CCCN2)c2c(C(=O)NCC(F)(F)F)cc(C3CC3)nc21 (stereo not given) | 79µM* | -4
O=C(COc1ccccc1)N1CCC(N2CC3CC(C2)[C@H]2CCCC(=O)N2C3)CC1 (stereo not given in full) | 22µM* | 33
Cc1onc(-c2ccccc2Cl)c1C(=O)Nc1cccc(C(=O)NC(C)(C)C)c1 | i | .
O=C1CCCC2=C1C(c1cccc(O)c1)c1c(nc(SCc3ccccc3F)[nH]c1=O)N2 (stereo not given) | i | .
Cc1ccc(C2Cn3nnc(-c4noc(-c5cccc(N(C)C)c5)n4)c3CO2)cc1 (stereo not given) | 22µM* | -11
O=C(Cn1c(=O)oc2ccccc21)Nc1ccc(-c2nnc3n2CCCCC3)cc1 | i | .
Cc1ccc(NC(=O)C(c2ccccc2)n2cnc3c2c(=O)n(C)c(=O)n3C)cc1 (stereo not given) | i | .
Cc1ccc(CCNC(=O)c2cc3c(N4CCSCC4)nc(C)cn3n2)cc1 | ? | -15
CCNC(=O)OC1CCN(C(=O)c2ccc(C(C)(C)C)cc2)CC(=O)N(C)c2ccccc21 (stereo not given) | . | 15
CN(CCOC(=O)c1ccc(F)cc1)C(C)(C)C | i | .
Cc1ccccc1-c1cc2c(ccn2C)c(C(=O)NCCc2cnc[nH]2)n1 | 40µM* | 9
CCOC(=O)C(C)Oc1cccn2c(=O)c(-c3cc(C)n(-c4ccc(Cl)cc4)n3)c(C)nc12 (stereo not given) | 22µM* | 17
CCC1CN(CC(=O)Nc2ccc(OC)c(Cl)c2)c2ccccc2S1 (stereo not given) | i | .
CCNc1ncc(C(=O)N[C@H](C2CCNCC2)C2CC(O)C2)cn1 (stereo not given in full) | 28µM* | 7
SMILES | KDM5B inh | IP6K1 inh
CC(=O)Nc1ccc(NC(=O)CCc2ncc(-c3ccccc3Cl)o2)cc1 | i | .
CCOCCn1c(N2CCN(C)CC2)nc2c1c(=O)[nH]c(=O)n2C | i | .
Cc1ccc(C(=O)NCc2nnc3ccc(-c4ccc(Cl)cc4)nn23)s1 | 16µM* | 9
Cc1ccc2c(CC(=O)NCC34CC5CC(CC(C5)C3)C4)coc2c1 | i | .
Cc1cc2oc(=O)cc(CN3CCc4cc(S(N)(=O)=O)ccc43)c2cc1C | i | .
O=C(c1ccccc1)N1CC2(CCCCN2Cc2cccnc2)Cc2ccccc21 (stereo not given) | i | 0
COc1ccc(Nc2cc3c(nc2OC)nc(CCc2ccccc2)n3C)cn1 | 18µM* | 2
O=C1COc2ccc(-c3cc(F)cc(F)c3)nc2CN1Cc1ccccc1 | 32µM* | -6
COc1cccc(C2CC(=O)Nc3nc(C)[nH]c(=O)c32)c1OC (stereo not given) | i | .
CC(C)N(CC1CC1)C(=O)CC1COc2ccc(C(=O)N(C)C)cc2N1C (stereo not given) | ? | 7
O=c1cc(-c2cnccn2)oc2c(Nc3ccccn3)nccc12 | 40µM* | -10
CC(=O)Nc1ccc(/C=C/C(=O)N(C)C(C)c2ccc(C)s2)cc1 (stereo not given) | i | .
C[C@]1(CO)[C@H]2Cc3sc(-c4ccccc4)nc3[C@@H](CC(=O)N3CCOCC3)[C@]2(C)CC[C@H]1O | ? | -8

Assay outcomes as filed in PubChem BioAssay.
